# Several values for one entry are separate records, joined by “and”; a condition that tells them apart may be missing. Identical values can stand only once. Some compounds were tested as several samples or in several runs, with calls that do not always agree. Activity calls are given as the source filed them. Entries that show only a call come without a potency. Unless noted, calls come from the whole dose curve; as a rule, active = well fitted curve in the direction sought with a large enough effect in the repeat runs; inconclusive = weak or mixed curves; inactive = no such curve, though single readings can be large; an effect the other way counts as inactive or inconclusive.
# Legend:
# [1] = qHTS assay to identify small molecule antagonists of the thyroid receptor (TR) signaling pathway - cell viability counter screen (AID 743064); note: nearly all actives have a fitted effect of over 50% in size; note: potency is the fitted concentration of half-maximal effect
# In short: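 GH3.TRE-Luc rat pituitary cells dosed after 4 hr plating, co-stimulated with T3 at 1 nM final, incubated 23.5 h at 37 C. Viability measured in the same wells by CellTiter-Fluor fluorescence after 30 min further at 37 C.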
# [2] = test system: thyroid hormone receptor (rat, GH3 cells); assay: qHTS assay to identify small molecule agonists of the thyroid receptor (TR) signaling pathway (AID 743066; calls by dose curve)
# [3] = qHTS assay to identify small molecule antagonists of the estrogen receptor alpha (ER-alpha) signaling pathway - cell viability counter screen (AID 743074; calls by dose curve; note: nearly all actives have a fitted effect of over 45% in size)
# [4] = qHTS assay to identify small molecule antagonists of the estrogen receptor alpha (ER-alpha) signaling pathway using the BG1 cell line - cell viability counter screen (AID 743081);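 note: compound given together with 17beta-estradiol as the ER stimulus; nearly all actives have a fitted effect of over 45% in size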
# Aromatase (Homo sapiens) = Aromatase (Homo sapiens) (UniProt P11511); assay: qHTS assay to identify aromatase inhibitors (AID 743083); note: nearly all actives have a fitted effect of over 55% in size; note: potency is the fitted concentration of half-maximal effect
# [5] = qHTS assay to identify aromatase inhibitors - cell viability counter screen (AID 743084);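 note: cells stimulated with testosterone during compound exposure; nearly all actives have a fitted effect of over 55% in size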; note: potency is the fitted concentration of half-maximal effect
# [6] = molecular target: Aryl hydrocarbon receptor (Homo sapiens) (UniProt P35869); assay: qHTS assay to identify small molecule that activate the aryl hydrocarbon receptor (AhR) signaling pathway (AID 743085); note: nearly all actives have a fitted effect of over 15% in size; note: potency is the fitted concentration of half-maximal effect;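 for activation: HG2L7.5c1 human HepG2 liver cells with stably integrated DRE-driven firefly reporter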
# In short: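 HepG2 cells stably carrying a 20-DRE firefly luciferase reporter (HG2L7.5c1) treated with compound for 24 hr at 37C. Luciferase read by ONE-Glo luminescence, with CellTiter-Fluor viability read first.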
# [7] = qHTS assay to identify small molecule that activate the aryl hydrocarbon receptor (AhR) signaling pathway - cell viability counter screen (AID 743086);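 note: HepG2 liver cells carrying the AhR DRE luciferase reporter; nearly all actives have a fitted effect of over 45% in size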
# In short: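 HepG2-AhR-luc (HG2L7.5c1) cells, 4000/well, treated 24 h at 37 C with compound; viability measured as CellTiter-Fluor fluorescence after 30 min in the same wells as the luciferase read.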
# [8] = qHTS assay to identify small molecule antagonists of the peroxisome proliferator-activated receptor gamma (PPARg) signaling pathway - cell viability counter screen (AID 743194); note: nearly all actives have a fitted effect of over 55% in size; note: potency is the fitted concentration of half-maximal effect
# In short: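 Cytotoxicity counter screen in PPARg-bla HEK293H cells, same wells as reporter assay. Compounds plus 50 nM rosiglitazone (final) for 17 h at 37 C, then viability read by CellTiter-Glo luminescence.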
# [9] = qHTS assay for small molecule agonists of the antioxidant response element (ARE) signaling pathway - cell viability counter screen (AID 743203; calls by dose curve; note: nearly all actives have a fitted effect of over 55% in size)
# In short: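 ATP content via CellTiter-Glo luminescence served as the viability measure. Cells: ARE-bla HepG2, 2,000 per well. Exposure: 16 hrs, 37C/5% CO2.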
# [10] = qHTS assay for small molecule activators of the heat shock response signaling pathway - cell viability counter screen (AID 743209); note: nearly all actives have a fitted effect of over 50% in size; note: potency is the fitted concentration of half-maximal effect
# In short: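 Compounds dissolved in DMSO were added to overnight-plated HSE-bla HeLa cells and left 5 h at 37 C. Cell viability was quantified by luminescence using CellTiter-Glo.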
# [11] = qHTS assay for small molecule activators of the heat shock response signaling pathway (AID 743210; active = well fitted activation curve with a large enough effect in the signal ratio in the repeat runs, with a control signal flat, not every such curve was filed as active; inconclusive = weak or mixed curves; the % refers to the signal ratio;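 note: HeLa cells with beta-lactamase reporter driven by heat shock elements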)
# In short: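 Following overnight attachment, HSE-bla HeLa cells received test compounds for 5 h at 37 C; beta-lactamase activity was then detected via FRET substrate fluorescence.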
# [12] = molecular target: Estrogen receptor (Homo sapiens) (UniProt P03372); assay: qHTS assay to identify small molecule agonists of the estrogen receptor alpha (ER-alpha) signaling pathway (AID 743075; calls by dose curve; note: potency is the fitted concentration of half-maximal effect)
# [13] = molecular target: Estrogen receptor (Homo sapiens) (UniProt P03372); assay: qHTS assay to identify small molecule agonists of the estrogen receptor alpha (ER-alpha) signaling pathway using the BG1 cell line (AID 743079); settings: BG1Luc4E2 cells, ERE-luciferase agonist, 22 h; activation: at 70.3 µM (top of the series); note: nearly all actives have a fitted effect of over 20% in size; note: potency is the fitted concentration of half-maximal effect
# [14] = qHTS assay to identify small molecule antagonists of the estrogen receptor alpha (ER-alpha) signaling pathway using the BG1 cell line (AID 743080; calls by dose curve;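 note: BG1 cells stimulated with 17beta-estradiol alongside compound; nearly all actives have a fitted effect of over 25% in size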; note: potency is the fitted concentration of half-maximal effect)
# In short: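 Quantitative HTS on the Tox21 10K library: BG1 cells with endogenous ER-alpha and ERE-luciferase reporter, 17beta-estradiol stimulation, 21.5 h compound exposure, luminescence endpoint with parallel fluorescence cytotoxicity counter-read.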
# [15] = molecular target: Peroxisome proliferator-activated receptor gamma (Homo sapiens) (UniProt P37231); assay: qHTS assay to identify small molecule agonists of the peroxisome proliferator-activated receptor gamma (PPARg) signaling pathway (AID 743094; active = well fitted activation curve with a large enough effect in the signal ratio in the repeat runs, not every such curve was filed as active; inconclusive = weak or mixed curves, or effect the other way; inactive = no such curve, though single readings can be large or run the other way; the % refers to the signal ratio; note: potency is the fitted concentration of half-maximal effect)
# In short: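 Agonism was assessed in a beta-lactamase reporter system, HEK293H cells with a stably integrated UAS-bla construct under PPARg control; the 17 h treatment at 37C preceded a 1 h room-temperature FRET substrate read.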
# [16] = qHTS assay for small molecule agonists of the antioxidant response element (ARE) signaling pathway (AID 743202; active = well fitted activation curve with a large enough effect in the signal ratio in the repeat runs, not every such curve was filed as active; inconclusive = weak or mixed curves, or effect the other way; inactive = no such curve, though single readings can be large or run the other way; the % refers to the signal ratio; note: potency is the fitted concentration of half-maximal effect)
# In short: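 HepG2 ARE-bla cells; 16 h treatment at 37 C; FRET-based beta-lactamase fluorescence read after 2 h substrate incubation at room temperature.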
# [17] = molecular target: Estrogen receptor (Homo sapiens) (UniProt P03372); assay: qHTS assay to identify small molecule antagonists of the estrogen receptor alpha (ER-alpha) signaling pathway (AID 743069; active = well fitted curve in the direction sought with a large enough effect in the signal ratio in the repeat runs, not every such curve was filed as active; inconclusive = weak or mixed curves, or effect the other way; inactive = no such curve, though single readings can be large or run the other way; the % refers to the signal ratio; note: potency is the fitted concentration of half-maximal effect)
# In short: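 In this cell-based reporter format, GripTite HEK293 cells harbouring ER-alpha-UAS-bla were grown overnight with 2% charcoal-stripped FBS, dosed with DMSO-dissolved compounds, then challenged with 17beta-estradiol. After 18 hr at 37C, beta-lactamase activity was detected by FRET fluorescence.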
# [18] = molecular target: Peroxisome proliferator-activated receptor gamma (Homo sapiens) (UniProt P37231); assay: qHTS assay to identify small molecule antagonists of the peroxisome proliferator-activated receptor gamma (PPARg) signaling pathway (AID 743191; calls by dose curve; note: nearly all actives have a fitted effect of over 30% in size; note: potency is the fitted concentration of half-maximal effect)
# In short: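 GeneBLAzer PPARg UAS-bla HEK293H cells, 5 h post-plating, exposed to compounds 17 h at 37C. LiveBLAzer B/G FRET substrate added for 1 h at room temperature; beta-lactamase reporter read by fluorescence intensity.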
# Sequence of Peroxisome proliferator-activated receptor gamma (Homo sapiens) (P37231 whole entry, looked up): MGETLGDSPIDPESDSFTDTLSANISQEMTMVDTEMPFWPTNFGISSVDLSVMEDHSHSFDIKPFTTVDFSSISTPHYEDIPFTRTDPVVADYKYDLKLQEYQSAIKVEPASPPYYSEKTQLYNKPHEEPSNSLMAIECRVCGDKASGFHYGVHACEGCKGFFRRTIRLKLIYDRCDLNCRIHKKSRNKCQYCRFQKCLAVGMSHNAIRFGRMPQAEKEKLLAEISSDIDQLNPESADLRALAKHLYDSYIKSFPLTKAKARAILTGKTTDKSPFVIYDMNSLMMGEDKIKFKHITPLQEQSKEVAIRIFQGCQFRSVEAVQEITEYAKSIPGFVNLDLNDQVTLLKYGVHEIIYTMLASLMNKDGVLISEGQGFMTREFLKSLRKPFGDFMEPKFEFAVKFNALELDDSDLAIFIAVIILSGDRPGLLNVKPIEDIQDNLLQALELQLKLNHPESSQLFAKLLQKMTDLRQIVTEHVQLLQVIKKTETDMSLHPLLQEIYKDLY
# Sequence of Aryl hydrocarbon receptor (Homo sapiens) (P35869 whole entry, looked up): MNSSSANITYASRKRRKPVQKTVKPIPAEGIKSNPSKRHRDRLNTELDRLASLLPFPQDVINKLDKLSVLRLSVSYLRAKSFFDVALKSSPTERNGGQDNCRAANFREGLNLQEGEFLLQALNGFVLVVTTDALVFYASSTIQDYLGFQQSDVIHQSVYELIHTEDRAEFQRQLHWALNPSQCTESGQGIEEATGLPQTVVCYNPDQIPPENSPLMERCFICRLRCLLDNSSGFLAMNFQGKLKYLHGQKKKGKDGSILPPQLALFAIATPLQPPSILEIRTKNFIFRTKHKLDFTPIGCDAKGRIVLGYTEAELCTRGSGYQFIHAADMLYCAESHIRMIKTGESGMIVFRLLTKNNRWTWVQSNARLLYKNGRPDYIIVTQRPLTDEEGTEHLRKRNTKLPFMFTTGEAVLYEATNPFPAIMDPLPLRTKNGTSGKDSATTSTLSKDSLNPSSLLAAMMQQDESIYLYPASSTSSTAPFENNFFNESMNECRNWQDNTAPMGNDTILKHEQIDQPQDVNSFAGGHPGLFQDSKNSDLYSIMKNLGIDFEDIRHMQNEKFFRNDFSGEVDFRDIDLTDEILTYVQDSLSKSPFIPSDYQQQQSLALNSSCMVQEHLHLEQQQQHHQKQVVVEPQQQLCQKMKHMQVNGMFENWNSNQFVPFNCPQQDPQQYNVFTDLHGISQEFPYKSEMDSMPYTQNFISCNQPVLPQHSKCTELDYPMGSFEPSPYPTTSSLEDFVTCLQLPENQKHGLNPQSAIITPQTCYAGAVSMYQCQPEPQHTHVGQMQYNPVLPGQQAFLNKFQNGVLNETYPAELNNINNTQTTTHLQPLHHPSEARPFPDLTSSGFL
# Sequence of Aromatase (Homo sapiens) (P11511 whole entry, looked up): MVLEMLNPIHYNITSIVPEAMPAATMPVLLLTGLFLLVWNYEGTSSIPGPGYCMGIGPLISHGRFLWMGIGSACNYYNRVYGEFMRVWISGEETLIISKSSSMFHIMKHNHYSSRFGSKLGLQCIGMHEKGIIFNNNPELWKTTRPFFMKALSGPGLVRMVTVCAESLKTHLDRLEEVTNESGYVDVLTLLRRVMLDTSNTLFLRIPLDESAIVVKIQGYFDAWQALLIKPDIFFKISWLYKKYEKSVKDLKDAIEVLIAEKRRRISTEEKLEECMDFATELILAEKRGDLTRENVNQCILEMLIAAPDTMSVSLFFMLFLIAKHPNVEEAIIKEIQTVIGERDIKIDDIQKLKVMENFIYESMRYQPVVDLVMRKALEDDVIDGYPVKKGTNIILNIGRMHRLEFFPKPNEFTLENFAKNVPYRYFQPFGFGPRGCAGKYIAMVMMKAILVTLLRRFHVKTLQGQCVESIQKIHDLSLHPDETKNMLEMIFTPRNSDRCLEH
# Sequence of Estrogen receptor (Homo sapiens) (P03372 whole entry, looked up): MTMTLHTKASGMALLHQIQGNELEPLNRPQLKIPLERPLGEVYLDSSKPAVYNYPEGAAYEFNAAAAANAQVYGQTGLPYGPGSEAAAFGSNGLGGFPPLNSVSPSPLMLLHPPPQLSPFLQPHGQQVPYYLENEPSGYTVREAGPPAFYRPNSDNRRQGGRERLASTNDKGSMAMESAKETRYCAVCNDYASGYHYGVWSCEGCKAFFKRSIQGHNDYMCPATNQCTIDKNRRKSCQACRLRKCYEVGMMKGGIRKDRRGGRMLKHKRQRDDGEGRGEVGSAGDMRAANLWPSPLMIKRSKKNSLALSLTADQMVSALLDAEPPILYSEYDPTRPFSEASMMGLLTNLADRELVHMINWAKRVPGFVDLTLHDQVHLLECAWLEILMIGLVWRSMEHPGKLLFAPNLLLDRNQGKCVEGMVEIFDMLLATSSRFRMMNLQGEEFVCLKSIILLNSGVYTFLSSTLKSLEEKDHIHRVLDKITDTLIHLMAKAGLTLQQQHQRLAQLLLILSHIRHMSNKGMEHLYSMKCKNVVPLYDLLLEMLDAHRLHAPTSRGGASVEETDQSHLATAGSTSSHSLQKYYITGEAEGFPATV
SMILES,Potency [1],outcome [2],Potency [3],Potency [4],Potency (Aromatase (Homo sapiens)),Potency [5],Potency [6],Potency [7],Potency [8],Potency [9],Potency [10],Potency [11],Potency [12],Potency [13],Potency [14],Potency [15],Potency [16],Potency [17],Potency [18]
Cc1cccc(O)c1N,inactive,inactive,inactive,inactive,inactive,inactive,27.6 µM (active),inactive,inactive,inactive,inactive,inactive,,,,,,,
O=C(CCc1ccc(O)cc1)c1c(O)cc(O)cc1O,55.7 µM (active),inactive,,inactive,,inactive,inactive,inactive,,,inactive,,14.1 µM [inconclusive] (active),4.96 µM (active),inactive,inactive,31.3 µM (active),,
CCOC(=O)c1ccc(OCCN2C[C@H](O)[C@@H](O)[C@H](O)[C@H]2CO)cc1,inactive,inactive,,inactive,inactive,inactive,inactive,,inactive,inactive,inactive,inactive,inactive,inactive,inactive,inactive,inactive,inactive,inactive
CC1(C)O[C@@H]2C[C@H]3[C@@H]4C[C@H](F)C5=CC(=O)C=C[C@]5(C)[C@H]4[C@@H](O)C[C@]3(C)[C@]2(C(=O)CO)O1,inactive,inactive,inactive,inactive,inactive,inactive,inactive,,inactive,inactive,inactive,inactive,,inactive,,inactive,inactive,,
C[C@]1(Cn2ccnn2)[C@H](C(=O)O)N2C(=O)C[C@H]2S1(=O)=O,inactive,inactive,inactive,,inactive,inactive,,,inactive,inactive,inactive,,,inactive,inactive,,,2.39 µM [inconclusive] (active),
CCOC(=O)OC(C)OC(=O)[C@@H]1N2C(=O)[C@@H](NC(=O)[C@H](N)c3ccccc3)[C@H]2SC1(C)C (some centres undefined),inactive,inactive,inactive,inactive,inactive,inactive,inactive,,inactive,inactive,inactive,inactive,,,,inactive,inactive,,
O=C1CCCCCCCCCCOCCCCO1,inactive,inactive,inactive,inactive,,inactive,inactive,inactive,inactive,inactive,inactive,,,,,inactive,inactive,,inactive
O=C(OCC(O)CO)c1ccccc1Nc1ccnc2cc(Cl)ccc12 (centres undefined),inactive,inactive,inactive,inactive,inactive,inactive,,inactive,inactive,inactive,,,inactive,inactive,inactive,inactive,11.9 µM (active),,
c1ccc2c(c1)CCc1ccccc1N2,inactive,inactive,,inactive,inactive,,,,inactive,inactive,inactive,,,,,inactive,inactive,,inactive
CCC(=O)OC,inactive,,inactive,inactive,inactive,inactive,inactive,inactive,inactive,inactive,inactive,inactive,inactive,inactive,inactive,inactive,inactive,inactive,inactive
CCCCC(CC)COP(=O)(O)O (centres undefined),inactive,inactive,inactive,inactive,inactive,inactive,,inactive,inactive,inactive,inactive,,inactive,inactive,inactive,,,39.6 µM [inconclusive] (active),
CC(=O)OCC[N+](C)(C)C,inactive,inactive,inactive,inactive,inactive,inactive,inactive,inactive,inactive,inactive,inactive,inactive,,,,inactive,inactive,,inactive
C=C(C)[C@@H]1CCC2=CCC[C@@H](C)[C@]2(C)C1,inactive,inactive,inactive,inactive,,inactive,inactive,inactive,,inactive,,,inactive,,inactive,inactive,,inactive,inactive
CC1(C)[C@H](C(=O)O)N2C(=O)C[C@H]2S1(=O)=O,inactive,inactive,inactive,inactive,inactive,inactive,inactive,inactive,inactive,inactive,inactive,,inactive,inactive,inactive,,,,
CC[C@]1(O)C[C@H]2CN(CCc3c([nH]c4ccccc34)[C@@](C(=O)OC)(c3cc4c(cc3OC)N(C=O)[C@H]3[C@@](O)(C(=O)OC)[C@H](OC(C)=O)[C@]5(CC)C=CCN6CC[C@]43[C@@H]65)C2)C1,0.106 µM (active),inactive,,inactive,inactive,,inactive,,inactive,,inactive,inactive,,,0.0531 µM (active),,,,inactive
CCCCCC[C@@H](O)C/C=C\CCCCCCCC(=O)O,inactive,inactive,inactive,inactive,inactive,inactive,,inactive,,,,,,,,inactive,,,
COc1ccccc1N1CCN(CC(O)COc2cccc3ccccc23)CC1 (centres undefined),26.6 µM (active),inactive,inactive,inactive,inactive,inactive,29.8 µM (active),inactive,inactive,inactive,inactive,,,,,inactive,,,
Clc1ccc(Nc2nnc(Cc3ccncc3)c3ccccc23)cc1,inactive,inactive,inactive,inactive,5.31 µM (active) and 13.3 µM (active),inactive,1.5 µM (active) and 841 nM (active),,,,inactive,,inactive,inactive,21.1 µM (active) and 26.6 µM (active),inactive,21.1 µM (active),26.8 µM [inconclusive] (active) and inactive,

SMILES,Potency [1],outcome [2],Potency [3],Potency [4],Potency (Aromatase (Homo sapiens)),Potency [5],Potency [6],Potency [7],Potency [8],Potency [9],Potency [10],Potency [11],Potency [12],Potency [13],Potency [14],Potency [15],Potency [16],Potency [17],Potency [18]
CCOC(=O)c1ccc(C#Cc2ccc3c(c2)C(C)(C)CCS3)nc1,inactive,inactive,inactive,inactive,,inactive,inactive,inactive,inactive,inactive,inactive,,,,,,26.6 µM (active),,
Cc1ccc(Cl)c(Nc2ccccc2C(=O)O)c1Cl,inactive,inactive,,inactive,inactive,inactive,inactive,inactive,inactive,inactive,,inactive,inactive,inactive,inactive,,inactive,,
CCCCCCCCOc1ccc(C(=O)O)cc1,inactive,inactive,inactive,inactive,,inactive,inactive,inactive,inactive,inactive,,,,,,,,,
Cc1cc(C)c(N)cc1C,inactive,inactive,inactive,inactive,,inactive,,,inactive,inactive,inactive,,inactive,inactive,inactive,inactive,inactive,inactive,
C/C=C/C=C/C=O,inactive,inactive,,inactive,inactive,inactive,inactive,inactive,,inactive,inactive,inactive,inactive,inactive,inactive,inactive,,inactive,inactive
O=[N+]([O-])c1ccc(O/N=C/c2cc(Br)c(O)c(Br)c2)c([N+](=O)[O-])c1,10.8 µM (active),inactive,,,inactive,inactive,,inactive,,,inactive,,,,,inactive,8.59 µM (active),,19.4 µM (active)
Oc1cccc(Nc2ccccc2)c1,inactive,inactive,,,inactive,inactive,inactive,inactive,inactive,inactive,inactive,inactive,57.6 µM [activator] (active),25.4 µM (active),,,,,
CC(=O)[C@H]1[C@H](C#N)C[C@H]2[C@@H]3CC=C4C[C@@H](O)CC[C@]4(C)[C@H]3CC[C@@]21C,inactive,inactive,inactive,inactive,inactive,inactive,inactive,inactive,inactive,inactive,inactive,inactive,inactive,,inactive,inactive,33.1 µM (active),,
O=[N+]([O-])c1ccc(Nc2ccc(Nc3ccccc3)c(S(=O)(=O)O)c2)c([N+](=O)[O-])c1,48.6 µM (active),inactive,inactive,,inactive,,inactive,,inactive,inactive,inactive,,,,,inactive,,,inactive
O=C1c2ccccc2C(=O)c2c(O)c(O)cc(O)c21,54.5 µM (active),inactive,inactive,,inactive,27.3 µM (active),10.9 µM (active),,inactive,inactive,inactive,inactive,inactive,,,inactive,,inactive,
N#[N+]c1ccc2c(S(=O)(=O)[O-])cccc2c1O,inactive,inactive,inactive,inactive,inactive,,inactive,,inactive,inactive,inactive,inactive,inactive,,inactive,inactive,inactive,,
NC1[C@H]2CN(c3nc4c(cc3F)c(=O)c(C(=O)O)cn4-c3ccc(F)cc3F)C[C@@H]12 (some centres undefined),26.6 µM (active),inactive,inactive,inactive,473 nM (active),inactive,inactive,,inactive,inactive,inactive,inactive,,,13.3 µM (active),23.9 µM (active),8.41 µM (active),,
CC(C)C(O)(c1ccc(OC(F)(F)F)cc1)c1cncnc1 (centres undefined),inactive,inactive,inactive,inactive,inactive,inactive,inactive,inactive,inactive,inactive,inactive,,,,,,,,
CCCCCCCCCCC(=O)O,inactive,inactive,inactive,inactive,inactive,inactive,inactive,inactive,inactive,inactive,inactive,inactive,inactive,inactive,inactive,,,,inactive
CCCCCCCCC(CCCCCC)C(=O)O (centres undefined),inactive,inactive,inactive,inactive,,,inactive,,38.9 µM (active),,17.4 µM (active),,,,,,inactive,,
O=C1c2ccccc2C(=O)C1c1nc2ccccc2c(Br)c1O,inactive,inactive,inactive,inactive,inactive,,9.69 µM (active),inactive,inactive,inactive,inactive,inactive,inactive,inactive,,inactive,1.54 µM (active),,inactive
CCOc1ccc(Cc2nccc3cc(OCC)c(OCC)cc23)cc1OCC,inactive,inactive,inactive,,inactive,inactive,,inactive,inactive,inactive,inactive,inactive,inactive,,11.4 µM (active),inactive,,,
CC(=O)c1ccc([N+](=O)[O-])cc1,inactive,inactive,inactive,inactive,inactive,inactive,inactive,,inactive,inactive,inactive,inactive,,,,inactive,inactive,,inactive

# From PubChem BioAssay (Tox21)
